A selection: hits, their analogues and other compounds. The true share with any hit is near 31%.
CYP2C19 inh: human CYP2C19 inhibition. AID 778. CYP2C19 Supersomes, luciferin-H EGE luminescence, 30 min. inhibition, % at 5 µM. P33261. 96,000 tested, 21% active;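 active = CYP2C19 inhibition above a set limit at 5 µM in the primary screen, cut at about 50% in these data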
CYP2C19 activ: cytochrome P450 2C19 (human) activation. P33261. recombinant CYP2C19, luciferin-H EGE luminescence; hits give high values; 0 = fully inhibited enzyme, 1 = untreated enzyme. activation factor at 5 µM. 96,000 tested, under 10 active;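 active = activation factor of at least 2 at 5 µM in the primary screen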
CYP2C9 inh: human CYP2C9 inhibition. inhibition, % at 5 µM. 96,000 tested, 20% active. AID 777. P11712. CYP2C9 Supersomes, luciferin-H conversion, luminescence;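 active = blocking of liver enzyme CYP2C9 beyond about 50% at 5 µM, limit read from the data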
Target sequence (P11712 whole entry, looked up): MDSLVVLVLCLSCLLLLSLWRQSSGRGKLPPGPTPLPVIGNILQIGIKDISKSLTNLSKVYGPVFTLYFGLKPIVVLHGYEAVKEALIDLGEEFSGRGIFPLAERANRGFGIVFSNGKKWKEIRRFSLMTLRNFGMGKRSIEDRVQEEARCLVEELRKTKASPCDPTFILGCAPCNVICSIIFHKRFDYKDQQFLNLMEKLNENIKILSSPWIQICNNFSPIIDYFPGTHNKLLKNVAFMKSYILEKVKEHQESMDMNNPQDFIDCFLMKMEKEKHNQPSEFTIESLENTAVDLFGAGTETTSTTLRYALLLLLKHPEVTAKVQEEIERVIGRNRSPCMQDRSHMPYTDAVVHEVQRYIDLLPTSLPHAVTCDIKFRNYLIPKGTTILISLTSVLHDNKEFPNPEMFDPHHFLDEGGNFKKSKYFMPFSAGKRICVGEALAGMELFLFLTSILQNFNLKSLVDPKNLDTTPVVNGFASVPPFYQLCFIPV
CYP2C9 activ: activators of human CYP2C9. P11712. recombinant CYP2C9, luciferin-H conversion, luminescence; hits give high values; factor 1 = untreated enzyme, 0 = blocked. activation factor at 5 µM. 96,000 tested, 1.4% active;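 active = activation factor of 2 or more for CYP2C9 at a 5 µM dose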
Of the large screens only hits and unclear results are named; the others gave an inactive call.

CCOP(=O)(OCC)c1nc(/C=C/c2ccccc2)oc1NCc1ccccc1	CYP2C19 inh 55.7
O=c1c(Cc2ccc(Cl)cc2)c(O)ccn1Cc1cccc(Cl)c1	none
ON1C(c2ccccc2C(F)(F)F)N(O)[C@H]2CCCC[C@H]21 (stereo partly drawn)	none
CCC(C)NC(=O)Cn1cnc2sc(C)cc2c1=O (stereo not drawn)	none
CCn1c(SCC(=O)Nc2cccc(C(C)=O)c2)nnc1C(C)C	none
COc1ccc(N(CC(=O)Nc2cc(C)on2)S(=O)(=O)c2ccc(Cl)cc2)cc1	none
CCOC(=O)c1c(NC(=O)c2cccs2)sc2c1CC(C)(C)OC2	none
CCC12CN(C(=O)c3ccc(OC)cc3)CC(CC)(CN(C(=O)c3ccc(OC)cc3)C1)C2=O	CYP2C19 inh 58.1
O=C(NC1=NCCS1)C1CC(=O)N(c2ccccc2)C1 (stereo not drawn)	none
Cc1ccc(CNC(=O)CSc2c3c(nc4ccc(Cl)cc24)CCCC3)o1	CYP2C9 inh 61.0
CC(=O)Nc1ccc(S(=O)(=O)NCCSc2ccccn2)cc1	none
O=C(c1cc(-c2cccs2)nc2ccccc12)N1CCN(S(=O)(=O)c2ccccc2)CC1	CYP2C19 inh 84, CYP2C9 inh 94
Nc1nncn1C(=O)CCc1ccccc1	none
COc1ccc2c(C)cc(SCC(=O)Nc3c(C)n(C)n(-c4ccccc4)c3=O)nc2c1	none
O=C1N/C(=C/c2cccn2-c2ccc(F)cc2)C(=O)N1Cc1ccccc1	none
CCc1ccc(S(=O)(=O)NCc2cn3c(C)csc3n2)s1	CYP2C19 inh 78
COc1ccc(/C=N/NS(=O)(=O)c2ccccc2)cc1OC(=O)c1ccc(C)cc1	CYP2C9 inh 89.1
COc1ccc2c(c1)C1C=CCC1C(c1cc3c(cc1Br)OCO3)N2 (stereo not drawn)	CYP2C19 inh 70, CYP2C9 inh 75
COc1ccc(O)c(C(=O)CC(=O)c2ccccc2)c1	none
Cc1cc(Nc2ccccc2)c2c([N+](=O)[O-])c(C)cc(C)c2n1	CYP2C19 inh 78.1, CYP2C9 inh 81.4
COc1ccc(OCCC(=O)NCc2ccccc2)cc1	CYP2C19 inh 51
O=C(c1cc(-c2ccncc2)nc2ccc(Cl)cc12)N1CCN(C(=O)C2CCCO2)CC1 (stereo not drawn)	CYP2C9 inh 74
CC(C)(CC(=O)N1CCN(c2ccc(Cl)cc2)CC1)CC1=NS(=O)(=O)c2ccccc2N1	CYP2C19 inh 64, CYP2C9 inh 79
CC(C)(C)c1ccc(C(=O)CSc2n[nH]c(=O)[nH]c2=O)cc1	CYP2C9 inh 52.7
COc1cccc(-n2ccnc2SCC(=O)Nc2nccs2)c1	CYP2C19 inh 59.2
COCCCN(C(=O)c1ccco1)c1nc(-c2cc(OC)ccc2OC)cs1	CYP2C9 inh 76
Cc1cc(C(=O)N2CCN(S(C)(=O)=O)CC2)cs1	CYP2C19 inh 56
Cc1nc2nc(-c3ccc(Cl)cc3)[nH]n2c(=O)c1Cc1ccccc1	none
CCOc1ccc(C2C(C#N)=C(N)SC(N)=C2C#N)c(OCC)c1	none
CCCCN1C(=O)C(NC(C)=O)c2ccccc21 (stereo not drawn)	none
COc1ccc(C(=O)NC(=S)NC(C)C)cc1Br	CYP2C19 inh 59.6
O=C(O)c1ccc(NC(CSCc2ccc(F)cc2)C(=O)O)c([N+](=O)[O-])c1 (stereo not drawn)	CYP2C9 inh 90
CCOC(=O)c1ccc(N2C(=O)CC(NC3CCN(C(=O)c4ccc(F)cc4)CC3)C2=O)cc1 (stereo not drawn)	none
CCC(=O)Nc1cccc(-c2nc3ccccc3c(=O)o2)c1	none
CN(N)C(=S)NCc1ccccc1	none
Cc1[nH]c2ccccc2c1CCNC(=O)c1ccc2c(c1[N+](=O)[O-])C(=O)c1ccccc1C2=O	CYP2C19 inh 68
Cc1cc(C(=O)N2CCN(Cc3ccc4c(c3)OCO4)CC2)cs1	CYP2C19 inh 96, CYP2C9 inh 59
Cn1nnnc1SCC(=O)Nc1ccc(Cl)cc1Cl	none
COC(=O)c1sc(S(=O)(=O)N2CCC(C)CC2)c(C(=O)OC)c1C	none
O=C(CCS(=O)(=O)c1cccc2nsnc12)NCc1ccccc1Cl	none
CN(C)C(=C(C#N)C#N)N1CCN(c2ccc(Cl)c(Cl)c2)CC1	CYP2C19 inh 56.0, CYP2C9 inh 64.3
Cc1ccc(C(C)C)c(OCCNC(=S)Nc2cccc3ccccc23)c1	CYP2C19 inh 85.1, CYP2C9 inh 84.0
Cc1onc(-c2ccccc2Cl)c1C(=O)OCC(=O)c1ccc2c(c1)OCCO2	CYP2C19 inh 55

Screening results from PubChem.
